Assay outcomes from PubChem.
RMI FANCM FP: blocks RMI1/RMI2 complex binding to FANCM MM2 peptide; actives 0.58% (n = 70,000); Fluorescence polarization, RMI core complex with F-MM2 peptide; hits give low values; FP signal (polarization) at 33 µM; AID 1159607; in the data active = FP signal below about 40
Numbers without * were called inactive; ! = a repeat was not active. The full list was thinned out, with hits kept by preference.

SMILES	RMI FANCM FP
Cc1ccc(S(=O)(=O)N=C2C=CC(=NS(=O)(=O)c3ccc(C)cc3)C=C2)cc1	0*
Cc1cc2cc(CNC(=O)c3ccccc3F)ccc2n1C	58
CC(=O)O[C@H]1C[C@@H]2CC[C@@H]3[C@H](CC[C@@]4(C)[C@H]3C[C@H]([N+]3(C)CCCCC3)[C@@H]4OC(C)=O)[C@@]2(C)C[C@@H]1[N+]1(C)CCCCC1	56
COCCN1CCCc2ccc(NS(=O)(=O)c3cccc(C)c3)cc21	61
N#C/C(=C/c1ccc(-c2ccc(Cl)c(Cl)c2)o1)C(=O)Nc1ccccc1I	75
N#CCn1cnc2c(-c3ccccc3)csc2c1=O	62
O=C1CC(c2nc(-c3cccs3)no2)CN1Cc1ccc(Cl)cc1 (configuration not stated)	64
O=c1[nH]c(CSc2nc3ccccc3o2)nc2ccccc12	55
O=S(=O)(Oc1ccc(F)cc1F)c1cccc(S(=O)(=O)Oc2ccc(F)cc2F)c1	54
COC(=O)c1ccc(NC(=O)C(=O)NCCSc2ncc(-c3ccccc3)[nH]2)cc1	57
COCCN1CCC(CNC(=O)C(=O)Nc2ccccc2C)CC1	74
CC(C)N1CCc2c(sc(N)c2C(N)=O)C1	-30*
O=C(CCS(=O)(=O)c1ccc(Cl)cc1)Nc1nnc(-c2ccncc2)o1	66
Cc1ccc(S(=O)(=O)CCC(=O)Nc2sc3c(c2C(N)=O)CCC(C)C3)cc1 (configuration not stated)	83
C(=NCc1ccccc1)c1ccc2c(c1)OCO2	53
C/C=C\C(=O)NCc1ccc2[nH]c3c(c2c1)CCCC3	14*
CCOC(=O)c1ccc(S(=O)(=O)N2CCN(c3ccc4nncn4n3)CC2)cc1	67
COc1cccc(N2CCN(c3ccc(S(=O)(=O)C(C)(C)C)nn3)CC2)c1	65
COc1ccc(NC(=O)c2cnc3c(c(C)nn3-c3ccccc3)c2Cl)c(OC)c1	57
COc1cccc2sc(N3CCN(S(=O)(=O)c4ccc(C)cc4)CC3)nc12	55
COc1cc(N=Cc2ccccc2OC(=O)c2cc(OC)c(OC)c(OC)c2)c(OC)cc1Cl	28*
COCCN1CCCc2ccc(NS(=O)(=O)c3ccccc3Cl)cc21	62
Oc1c(Br)cc(Br)cc1C=Nc1cccc(Cl)c1	20*
Cc1nc(N)nc(N/N=C\c2ccccn2)n1	55
Cc1ccccc1CN1CCC(c2nc3ccccc3[nH]2)CC1	53
SMILES	RMI FANCM FP
COc1ccc(CC(=O)Nc2cc(-c3ccco3)nn2-c2nc(C)c(C)c(=O)[nH]2)cc1OC	33*
CCOc1ccc(N2CC(NC(=O)NCC3CCCO3)CC2=O)cc1 (configuration not stated)	56
Cc1cccc(CN2CCN(C(c3ccccc3)c3ccc(Cl)cc3)CC2)c1 (configuration not stated)	66
O=C(O)CC(CC(=O)Nc1cccc2c1CCCC2)c1ccccc1 (configuration not stated)	55
CCN(CC)CCN(C(=O)c1ccc(S(=O)(=O)N(CC)c2ccccc2)cc1)c1nc2ccc(C)cc2s1	101
O=C(Cc1ccccc1)NCCOc1ccc2nnc(-c3ccccc3)n2n1	69
CN1C(=O)c2ccc(NC(=O)c3cc(=O)c4ccccc4o3)cc2C1=O	66
COc1ccc(-c2cc3c(SCC(=O)Nc4ccc(C)c(C)c4)nccn3n2)cc1	85
CCOC(=O)CN1C(c2ccccc2F)Nc2ccc(Br)cc2C1c1ccccc1 (configuration not stated)	27*
O=C(/C=C\c1ccc2c(c1)OCO2)NCCn1ncc2c(=O)n(Cc3ccc(Br)cc3)cnc21	120
CSc1scc2c1C(=O)/C(=C/N(C)C)CC2	33*
N#CCCSc1ccccc1N=Cc1cc(Cl)cc(Cl)c1O	33*
O=c1[nH]c2c(s1)C(c1ccc(Cl)cc1)C1C3CCC(C3)C1S2 (configuration not stated)	16*
Cc1ccccc1C(=O)N/N=C\c1ccc(OC(=O)c2ccccc2)cc1	63
COC(=O)c1ccc(NC(=O)C(=O)Nc2ccc3c(c2)N(C(=O)C2CC2)CCC3)cc1	52
Cc1ccc(C(=O)Nc2nnc(-c3ccc(C)c(C)c3)o2)cc1C	66
O=C(Nc1ccc(F)c(Cl)c1)C1CCN(c2ccc(-c3ccco3)nn2)CC1	74
O=C(CC(c1ccccc1)c1ccccc1)NCCCS(=O)(=O)N1CCN(c2ccccn2)CC1	63
CC(CNC1CCCCC1)OC(=O)c1ccccc1 (configuration not stated)	19*
COc1ccc(CCNc2cc(C)c(C#N)c3nc4ccccc4n23)cc1OC	52
CCCN1CCCc2cc(CCNS(=O)(=O)CC(C)C)ccc21	88
CCOC(=O)N1CCN(C(=O)C(=O)c2c(C)[nH]c3ccccc23)CC1	58
O=C(NCC1CCCO1)C(=O)Nc1ccc(F)c(Cl)c1 (configuration not stated)	54
CCOC(=O)c1ccc(NC(=O)CSc2cn(Cc3ccc(Br)cc3)c3ccccc23)cc1	63
Cc1ccc(N=C2C=C(Cl)C(=O)C(Cl)=C2)cc1	54
SMILES	RMI FANCM FP
O=C(Nc1ccccc1I)C1COc2ccccc2O1 (configuration not stated)	56
CCOc1ccc(CC(=O)N2CCN(c3ccc(-c4ccc(F)cc4)nn3)CC2)cc1	72
COc1ccc(Oc2ccc([N+](=O)[O-])cc2-c2nc(-c3ccccn3)no2)cc1	59
COc1ccc(SCC(=O)Nc2ccc(F)cc2F)cc1	52
CCOC(=O)Cn1c(=NC(=O)c2ccccc2[N+](=O)[O-])sc2cc(NC(C)=O)ccc21	62
O=[N+]([O-])c1cccc(CSC2=NCCN2)c1	67
COc1ccc(CCN2CCC(Nc3nc4ccccc4n3Cc3ccc(F)cc3)CC2)cc1	20*!
COc1ccccc1Oc1cn[nH]c1-c1ccc(O)cc1O	57
N#Cc1ccc2nc(C(O)C(O)c3nc4ccc(C#N)cc4[nH]3)[nH]c2c1 (configuration not stated)	29*
N#Cc1c(-c2ccco2)c2c([nH]c1=O)-c1ccccc1OC2	-3*
C(=N/Nc1nnc(-c2ccccc2)c(-c2ccccc2)n1)/c1ccncc1	56
CC(=O)N/C(=C\c1sc2ccccc2c1C)C(=O)O	64
O=C(CSc1nnc2nnc3ccccc3n12)N1CCOCC1	17*
Cc1[nH]c2ccccc2c1C(c1ccc(OC(F)F)cc1)c1c(C)[nH]c2ccccc12	36
O=C(Nc1cccc2ncccc12)c1cc2ccccc2oc1=O	60
NC1=NNC(=O)/C1=C\c1cc([N+](=O)[O-])ccc1N1CCOCC1	55
CCC(=O)Oc1cccc(N2C(=O)C3CCCCC3C2=O)c1 (configuration not stated)	53
N#Cc1c(-c2ccc3c(c2)OCO3)nc(N2CCCCC2)[nH]c1=O	23*
O=C(Nc1csc(-c2ccc(Oc3ccc(-c4nc(NC(=O)c5cc(Cl)sc5Cl)cs4)cc3)cc2)n1)c1cc(Cl)sc1Cl	65
